About 2,100 (0.62%) of roughly 340,000 compounds were called active.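 The calls were made as follows: active = first-screen hits whose inhibition reached a set limit at any dose in the follow-up dose series; inconclusive = inhibition above the set first-screen limit but never retested; inactive = the rest.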 A selection follows. Entries with a potency or affinity are not part of this list.

Chain of Rac GTPase-activating protein 1 (Homo sapiens) (Q9H0H5 whole entry, looked up): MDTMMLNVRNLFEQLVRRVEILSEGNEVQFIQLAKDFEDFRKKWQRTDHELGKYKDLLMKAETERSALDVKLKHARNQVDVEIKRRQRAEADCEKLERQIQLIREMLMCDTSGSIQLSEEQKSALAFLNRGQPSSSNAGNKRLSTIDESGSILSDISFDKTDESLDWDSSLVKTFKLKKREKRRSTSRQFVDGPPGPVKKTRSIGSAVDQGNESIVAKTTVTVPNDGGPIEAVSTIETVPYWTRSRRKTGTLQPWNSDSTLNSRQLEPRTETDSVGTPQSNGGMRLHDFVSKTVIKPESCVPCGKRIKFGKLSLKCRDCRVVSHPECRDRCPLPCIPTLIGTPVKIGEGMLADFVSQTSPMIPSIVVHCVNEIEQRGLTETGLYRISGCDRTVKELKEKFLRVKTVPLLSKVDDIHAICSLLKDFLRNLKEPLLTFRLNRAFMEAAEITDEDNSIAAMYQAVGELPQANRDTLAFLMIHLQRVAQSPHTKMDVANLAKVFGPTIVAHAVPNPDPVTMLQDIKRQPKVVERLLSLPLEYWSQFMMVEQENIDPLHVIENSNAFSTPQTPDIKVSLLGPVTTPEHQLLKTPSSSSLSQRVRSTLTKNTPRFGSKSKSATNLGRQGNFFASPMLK

The test addresses Rac GTPase-activating protein 1 (Homo sapiens) (UniProt Q9H0H5). In words: MgcRacGAP GTPase-activating activity inhibitors, confirmation, biochemical, ADP Hunter fluorescence, primary and confirmatory (AID 624330).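 Also: fluorescence reports GDP produced by GAP-driven GTP hydrolysis.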 Particulars: MgcRacGAP-stimulated Rac1 GTP hydrolysis, at 30 µM, stronger effect = higher value, GST-tagged Rac1 F28L mutant substrate.
Take `COc1ccc(N2CCc3c(C)nc(SC)nc32)cc1`: the inhibition (usually the drop in the measured response relative to a control, in per cent) is 2.67% (inactive).

In the case of `CSc1nc(C)c2c(n1)N(c1ccc(F)cc1)CC2`, the inhibition is 11.7% (inactive).

Turning to `Cc1ccc(Cl)cc1N1CCN(S(=O)(=O)N2CCCCC2)CC1`, the inhibition is 8.42% (inactive).

With `CN(C)S(=O)(=O)c1cccc(C(=O)NCCc2ccccc2)c1`, the inhibition is 10.5% (inactive).

With `CN(c1ccccc1)S(=O)(=O)c1cccc(C(=O)NCc2ccccc2)c1`, the inhibition was 5.13% (inactive).

On to `CC(C)(C)NC(=O)C(c1ccccn1)N(C(=O)c1csnn1)C1CCCCC1` (stereo not given), for which the inhibition was 2.75% (inactive).

As for `CCOC(=O)C1(Cc2ccccc2)CCN(Cc2csc(C(C)=O)c2)CC1`, the inhibition is 3.47% (inactive).

Take `CC(=O)c1ccc(NC(=O)CCCC(=O)c2ccccc2)cc1`: the inhibition is 8.95% (inactive).

As for `CC(=O)Nc1ccc(NC(=O)CC(c2ccccc2)c2ccccc2)cc1`, the inhibition is 11.3% (inactive).

With `O=C(CCCC(=O)c1ccccc1)Nc1ccc(F)cc1`, the inhibition was 4.81% (inactive).

For the compound `O=C(CC(c1ccccc1)c1ccccc1)Nc1ccc(C(=O)O)cc1`, the inhibition was 13.2% (inactive).

Regarding `Cc1c(OCC(=O)N[C@@H](CSCc2ccccc2)C(=O)O)ccc2c3c(c(=O)oc12)CCC3`, the inhibition was 4.52% (inactive).

On to `CC(=O)c1cccc(-c2ccc3c(=O)[nH]c(Nc4ccccc4)cc3c2)c1`, for which the inhibition was 0.61% (inactive).

For `COc1cc(-c2cc(-c3ccccc3)nc(SCC(=O)Nc3nccs3)c2C#N)cc(OC)c1OC`, the inhibition was -0.01% (inactive).

Consider `CCS(=O)(=O)Nc1cccc(C2=NN(S(=O)(=O)c3ccc(C)cc3)C(c3cccs3)C2)c1` (stereo not given), for which the inhibition is -1.77% (inactive).

On to `CN1OC[C@@H]2CN(C(=O)CCc3ccccc3)[C@H](c3cccc(-c4ccc(C#N)cc4)c3)C[C@@H]21`, for which the inhibition is 4.81% (inactive).

In the case of `O=C(N1CCOCC1)N1CCN(C(c2ccccc2)c2ccccc2)CC1`, the inhibition was 5.11% (inactive).

Consider `CC(C)Cc1nc(SCC(=O)NCC2CCCO2)c2c(=O)n(C)c(=O)n(C)c2n1` (stereo not given), for which the inhibition is 5.52% (inactive).

On to `Cc1ccc(S(=O)(=O)N2CCN(CC(=O)N3CCOCC3)CC2)cc1`, for which the inhibition is 6.79% (inactive).

Consider `Cc1cc(C)c(C)c(S(=O)(=O)N2CCC(C(=O)N3CCN(c4ccc(F)cc4)CC3)CC2)c1C`, for which the inhibition is 3.44% (inactive).

On to `Cc1ccc(C(=O)O)cc1S(=O)(=O)N1CCC(C(=O)O)CC1`, for which the inhibition was 3.35% (inactive).

As to `Cc1cc(C)c(C)c(S(=O)(=O)N2CCN(c3ccccn3)CC2)c1C`, the inhibition was 6.39% (inactive).

In the case of `Cc1cc(C)c(C)c(S(=O)(=O)N2CCN(C)CC2)c1C`, the inhibition was 9.5% (inactive).

In the case of `COc1cccc(N2CCN(S(=O)(=O)c3ccc4ccccc4c3)CC2)c1`, the inhibition is -3.05% (inactive).

Regarding `Cc1ccc(N2CCN(S(=O)(=O)c3ccc(C)cc3)CC2)cc1`, the inhibition is 8.85% (inactive).

In the case of `CC(=O)c1ccc(N2CCN(S(=O)(=O)c3ccc4ccccc4c3)CC2)cc1`, the inhibition was 1.69% (inactive).

As to `CCOc1cc(/C=C(\C#N)C(=O)Nc2ccccc2C(=O)O)ccc1OC(=O)c1ccc(C)cc1`, the inhibition was 12.7% (inactive).

In the case of `CCOC(=O)C1=C(N)n2c(s/c(=C\c3cccnc3)c2=O)=C(C#N)C1c1cccnc1` (stereo not given), the inhibition was 9.67% (inactive).

Turning to `CCOc1ccc(NC(=O)CN2CC(c3ccccc3)CC2=O)cc1` (stereo not given), the inhibition is 1.86% (inactive).

Take `CSc1cc(N2CCOCC2)nc(-c2ccccc2Cl)n1`: the inhibition is 2.89% (inactive).

In the case of `CCN1C(=O)[C@H]2[C@@H](c3ccc(-c4ccc(F)cc4)c(OC)c3)N[C@@](Cc3ccccc3)(C(=O)OC)[C@H]2C1=O`, the inhibition is 0.02% (inactive).

Take `OC(CN1CCN(C(c2ccccc2)c2ccccc2)CC1)c1ccccc1` (stereo not given): the inhibition was 8.44% (inactive).

On to `O=C(NCc1cccc(Cl)c1)C1CCC(=O)N(CCCN2CCCC2=O)C1` (stereo not given), for which the inhibition is 10.9% (inactive).

Regarding `CN(C(=O)c1cccc(C#CC(C)(C)O)c1)C1CCCN(Cc2ccccc2F)C1` (stereo not given), the inhibition is -6.83% (inactive).

For the compound `O=C(CSc1ccccc1)N1CCN(c2ccccc2)CC1`, the inhibition is 10.2% (inactive).

As to `COc1ccc(N2CCN(C(=O)CSc3ccccc3)CC2)cc1`, the inhibition was 17.2% (inactive).

In the case of `Cc1cnc(CNC(=O)c2ccc3oc(C(C)C)nc3c2)[nH]1`, the inhibition is -0.66% (inactive).

On to `Cc1cc(Cl)cc(Br)c1OCCCCn1cncn1`, for which the inhibition was 15.5% (inactive).

Take `Cc1cc(Cl)c(OCCCn2cncn2)c(Br)c1`: the inhibition is 13.1% (inactive).

Regarding `O=c1c2ccccc2nnn1-c1ccccc1[N+](=O)[O-]`, the inhibition is 10.5% (inactive).

With `COc1cc(C(=S)N2CCCCC2)ccc1O`, the inhibition is 13.6% (inactive).

In the case of `COc1cc(C(=S)N2CCCC2)ccc1O`, the inhibition was 24.9% (inactive).

In the case of `O=C(OCc1ccccc1)N1CCC2CC1c1cc(N3CCNCC3)ccc12` (stereo not given), the inhibition is 10.7% (inactive).

Turning to `Cn1c(=O)[nH]c(=O)c2c1nc(N1CCCCCC1)n2Cc1cccc2ccccc12`, the inhibition was 12.6% (inactive).

Turning to `CCOC(=O)C(Cc1ccccc1)NC(C)=O` (stereo not given), the inhibition was -0.49% (inactive).

Consider `CC(=O)NC(Cc1ccccc1)C(C)=O` (stereo not given), for which the inhibition is 8.26% (inactive).

With `COc1cc(CCC(=O)Nc2nnc(-c3cccnc3)s2)cc(OC)c1OC`, the inhibition was 9% (inactive).

Consider `O=C(O)c1cc(NCc2cccs2)ccc1N1CCOCC1`, for which the inhibition was 8.2% (inactive).

In the case of `COC(=O)c1cc(NCc2c(F)cccc2Cl)ccc1N1CCOCC1`, the inhibition was 23.3% (inactive).

Turning to `Clc1cc(NCc2cccs2)ccc1N1CCOCC1`, the inhibition is 14.1% (inactive).

On to `CCOC(=O)c1cc(NC(=O)c2cccs2)ccc1N1CCOCC1`, for which the inhibition was 10.9% (inactive).

Take `COC(=O)c1cc(NC(=O)c2cccs2)ccc1N1CCOCC1`: the inhibition is 8.25% (inactive).

Consider `COc1ccccc1CNc1ccc(N2CCOCC2)c(C(=O)O)c1`, for which the inhibition was 11.4% (inactive).

As to `CC(C)[C@H](NC(=O)c1ccccc1)C(=O)OCC(=O)N1CC2(C)CC1CC(C)(C)C2` (stereo not given in full), the inhibition is -5.69% (inactive).

Turning to `Cc1ccc(S(=O)(=O)N2CCN(c3nc(CN4CCCC4)nc4sc(C)c(C)c34)CC2)cc1`, the inhibition was 6.41% (inactive).

For `CC(C)OC(=O)CSc1nnc(-c2ccc(Cl)cc2Cl)o1`, the inhibition is 9.06% (inactive).

As for `O=C1OCCC1=COCCCCCOC=C1CCOC1=O`, the inhibition is 3.03% (inactive).

On to `N#Cc1ccccc1NC(=O)CSc1n[nH]c(=O)n1C1CC1`, for which the inhibition is -2.21% (inactive).

In the case of `COc1ccccc1CN1CCNC(=O)C1CC(=O)NCCc1cnccn1` (stereo not given), the inhibition was 4.17% (inactive).

For the compound `COc1ccccc1/C=N/NC(=O)C(C)Cn1cnc2ccccc21` (stereo not given), the inhibition is 2.07% (inactive).

In the case of `COc1cc(NC(c2ccccc2)c2ccccc2)cc(OC)c1OC`, the inhibition is 11% (inactive).

`COc1cc(C(=O)NC(c2ccccc2)c2ccccc2)cc(OC)c1C`: the inhibition was 2.28% (inactive).

As to `O=C(OCC(=O)N1CCN(S(=O)(=O)c2ccc(Cl)cc2)CC1)c1cccc(OC(F)F)c1`, the inhibition is 5.16% (inactive).

As to `O=C(c1ccc(O)c(Br)c1)c1cc(Br)ccc1O`, the inhibition was 4.27% (inactive).

On to `O=C(CCNC(=O)c1ccco1)Nc1ccccc1OC(F)F`, for which the inhibition was 5.22% (inactive).

On to `CCCC1=Nc2cc(C(=O)NCCCN3CCOCC3)ccc2Sc2ccccc21`, for which the inhibition is 10.2% (inactive).

Take `CC(Nc1ccc(Cl)cc1)c1cc(Cl)ccc1O` (stereo not given): the inhibition was 7.06% (inactive).

With `CCOc1ccc(NC(C)c2cc(Cl)ccc2O)cc1` (stereo not given), the inhibition is 15.5% (inactive).

`COC(=O)c1ccc(Nc2nc(-c3ccncc3)nc3ccccc23)cc1`: the inhibition was 4.52% (inactive).

With `CCN1CCN(C(=O)C2CCN(C(=O)c3cc4sccc4n3CC)CC2)CC1`, the inhibition is 9.89% (inactive).

As for `CN1CCC(N2CCN(c3cccc(C(F)(F)F)c3)CC2)CC1`, the inhibition was 5.09% (inactive).

As to `FC(F)(F)c1cccc(N2Cc3ccccc3C2)c1`, the inhibition was 11.1% (inactive).

Consider `O=C(N/N=C/c1ccccc1O)c1cccc(C(F)(F)F)c1`, for which the inhibition is -1.42% (inactive).

Regarding `FC(F)(F)c1cccc(CN2CCCCCC2)c1`, the inhibition was 26.2% (inactive).

As for `Oc1ccc(N=Nc2cccc(C(F)(F)F)c2)cc1C=Nc1ccc(N2CCOCC2)cc1`, the inhibition is 9.72% (inactive).

Consider `O=C(C1CCC1)N1CCN(c2cccc(C(F)(F)F)c2)CC1`, for which the inhibition was 0.34% (inactive).

With `O=C(C1=C(O)C(=O)N(CCN2CCOCC2)C1c1ccccn1)c1cccs1` (stereo not given), the inhibition is 8.66% (inactive).

Take `COc1cc2c(cc1NC(=O)c1ccc(C)c([N+](=O)[O-])c1)oc1ccccc12`: the inhibition was 8.23% (inactive).

`CN(C)S(=O)(=O)c1ccc(C(=O)Nc2cccc(C(=O)O)c2)cc1`: the inhibition is -1.04% (inactive).

Turning to `CCN(CC(=O)N1CCCCC1)S(=O)(=O)c1ccccc1`, the inhibition was 5.64% (inactive).

Turning to `CCOC(=O)C1CCN(C(=O)c2cccc(S(=O)(=O)N3CCc4ccccc43)c2)CC1`, the inhibition was 3.11% (inactive).

Take `CCCCNC(=O)C(CC)Sc1nc2sc(C(=O)OC)c(C)c2c(=O)n1N` (stereo not given): the inhibition was 9.24% (inactive).

Consider `CCCCOC(=O)c1nc(Cl)c(Cl)c(N)c1Cl`, for which the inhibition is -9.26% (inactive).

In the case of `O=C1C=C(Nc2ccc(Cl)cc2)CC(c2ccco2)C1` (stereo not given), the inhibition is 5.91% (inactive).

Regarding `O=C1C=C(Nc2cccc(O)c2)CC(c2ccco2)C1` (stereo not given), the inhibition is 9.63% (inactive).

As to `O=C(O)c1ccc(N=Nc2c(O)[nH]c3ccccc23)cc1`, the inhibition was 5.98% (inactive).

Turning to `Oc1[nH]c2ccccc2c1N=Nc1ccc(F)cc1`, the inhibition was 4.29% (inactive).

Regarding `CCN1CCN(C(=O)NC2CCCCC2)CC1`, the inhibition was 30.1% (inactive).

With `CCN1CCN(S(=O)(=O)c2ccc(S(=O)(=O)NCC3CCCO3)cc2)CC1` (stereo not given), the inhibition was 1.86% (inactive).

For the compound `Cc1ccc[n+](CC(=O)c2ccc(Br)cc2)c1C`, the inhibition is -7.12% (inactive).

Take `Nc1ccccc1C=C1Cc2ccccc2C1=O`: the inhibition is 3.76% (inactive).

As to `CC(C)c1ccc(OCC(=O)NCc2ccco2)cc1`, the inhibition was 6.29% (inactive).

For `O=C(NCc1ccco1)c1ccc(COc2ccc(Cl)cc2)cc1`, the inhibition is -1.23% (inactive).

For the compound `Cc1noc(C)c1S(=O)(=O)Nc1ccc2c(c1)C(=O)N([C@H](C)CO)C[C@@H](C)[C@@H](CN(C)Cc1ccc3c(c1)OCO3)O2`, the inhibition is 1.37% (inactive).

`CC(=O)Nc1ccc(S(=O)(=O)N2CCC(N3CCCC3)CC2)cc1`: the inhibition is 18.2% (inactive).

Source of the values: PubChem BioAssay AID624330 (Southern Research Specialized Biocontainment Screening …, 2012).
